Compound activity (PubChem)
Rows were chosen to be rich in hits. Some 0.95% of all compounds tested hit in one or more screens of this group.
LmPK inh: qHTS Assay for Inhibitors of Leishmania Mexicana Pyruvate Kinase (LmPK) | purified LmPK, Kinase-Glo ATP luminescence, 1 h | AID 1721, 2009 | Potency, µM (titrated, usually from 57.5 µM), hits mostly inhibitors | 0.37% of 290,000 active | Q27686
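qHTS format; LmPK 0.1 nM; substrates PEP 0.5 mM and ADP 0.1 mM. One-hour room-temperature incubation, then coupled luciferase luminescence; 0.5 nM enzyme wells mark activation.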
Giardia FBPA inh-1: qHTS Assay for Inhibitors of Fructose-1,6-bisphosphate Aldolase from Giardia Lamblia. A8B2U2. Potency, µM (titrated, usually from 59.6 µM), usual class: inhibitors. AID 2451, 2010. 0.71% of 290,000 active. purified Giardia FBPA; also: nearly all actives have a fitted effect of over 55% in size
Target sequence (A8B2U2 whole entry, looked up): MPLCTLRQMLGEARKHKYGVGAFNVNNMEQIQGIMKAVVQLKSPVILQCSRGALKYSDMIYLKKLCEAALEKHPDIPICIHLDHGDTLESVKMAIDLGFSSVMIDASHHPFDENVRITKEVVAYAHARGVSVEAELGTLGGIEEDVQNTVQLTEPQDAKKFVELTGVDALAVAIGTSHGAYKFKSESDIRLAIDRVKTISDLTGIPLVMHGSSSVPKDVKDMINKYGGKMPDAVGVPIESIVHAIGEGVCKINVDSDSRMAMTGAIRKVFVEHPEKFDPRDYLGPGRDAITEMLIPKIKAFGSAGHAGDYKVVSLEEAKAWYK
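40 nM FBPA preincubated 10 min at RT with compound (up to 57.5 uM final), then substrate plus GAPDH/TPI/NAD/arsenate coupling and diaphorase/resazurin added. Fluorescence read after 20 min at RT, 525/598 nm.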
RE007 growth inh: qHTS Assay for Inhibitors of the HIV-1 protein Vpr. S. pombe RE007 Vpr strain, BacTiter-Glo ATP luminescence, 24 h. Potency, µM (top dose mostly 92.2 µM), hits mostly inhibitors. 0.21% of 360,000 active. AID 651644, 2012; active = well fitted falling curve with a large enough effect; inconclusive = small, poorly fitted or top-dose-only effect; inactive = no such curve, though single readings can be large or run the other way; also: nearly all actives have a fitted effect of over 50% in size
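Fission yeast strain RE007, carrying one chromosomally integrated HIV-1 vpr copy, was seeded at OD 0.01 in PMG+AL medium with 23 nL pinned compound. After 24 h at 30 °C and 99% humidity, viability was read by BacTiter-Glo luminescence.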
Tb PYK inh: qHTS of Trypanosoma Brucei Inhibitors; TbPYK enzyme, Kinase-Glo Plus ATP luminescence, 45 min; Potency, µM (top dose mostly 76.8 µM), usual class: inhibitors; 0.12% of 410,000 active; AID 624173, 2012; also: nearly all actives have a fitted effect of over 50% in size
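T. brucei PYK with substrate was exposed to pin-transferred compounds across a concentration series, then started with 130 uM ADP (final). After 45 min at room temperature, Kinase-Glo Plus luminescence was read, normalized and curve-fitted.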
Giardia growth: qHTS Assay for Inhibitors of Fructose-1,6-bisphosphate Aldolase from Giardia Lamblia: Giardia lamblia growth inhibition | shares compounds with Giardia FBPA inh-1 | Giardia lamblia trophozoite growth inhibition | Potency, µM (top dose mostly 57.5 µM), usual class: inhibitors | 5% of 1,500 active | AID 2785, 2010;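 also: trophozoites exposed to compound for 48 h at 37 °C; nearly all actives have a fitted effect of over 70% in size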
Mammal cell tox: qHTS Assay for Inhibitors of Fructose-1,6-bisphosphate Aldolase from Giardia Lamblia: Mammalian cellular toxicity | shares compounds with Giardia FBPA inh-1 | mammalian cell viability counter-screen, qHTS | Potency, µM (top dose mostly 57.5 µM), usual class: inhibitors | 4% of 1,500 active;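 also: Chinese hamster ovary cells used as mammalian cytotoxicity surrogate; viability measured as cellular ATP by luminescence; compound exposure lasted 48 h before reading; nearly all actives have a fitted effect of over 60% in size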
Giardia FBPA inh-2: qHTS Assay for Inhibitors of Fructose-1,6-bisphosphate Aldolase from Giardia Lamblia: Primary screen confirmation; shares compounds with Giardia FBPA inh-1; purified Giardia aldolase enzyme activity, qHTS; Potency, µM (doses to about 57.5 µM), hits mostly inhibitors; 5% of 1,500 active; also: nearly all actives have a fitted effect of over 45% in size
Rabbit aldolase: qHTS Assay for Inhibitors of Fructose-1,6-bisphosphate Aldolase from Giardia Lamblia: Rabbit FBPA Selectivity. Rabbit muscle FBPA enzyme inhibition, selectivity counter-screen. AID 2794, 2010. Potency, µM (highest dose often 57.5 µM), usual class: inhibitors. 4% of 1,500 active. shares compounds with Giardia FBPA inh-1; also: nearly all actives have a fitted effect of over 60% in size
GAPDH coupling: qHTS Assay for Inhibitors of Fructose-1,6-bisphosphate Aldolase from Giardia Lamblia: Coupling assay counterscreen confirmation | shares compounds with Giardia FBPA inh-1 | GAPDH coupling enzyme counterscreen, biochemical, qHTS | Potency, µM (series often up to 57.5 µM), usual class: inhibitors | 6% of 1,500 active; also: nearly all actives have a fitted effect of over 55% in size
Large screens that a line does not name were inactive (follow-up assays come after a bar, where shown); [ ] = dose if it differs, or a comment. Unless noted, calls follow the shape of the dose curve; as a rule, active = well fitted curve in the direction sought with a large enough effect; inconclusive = small, poorly fitted or top-dose-only effect, or another doubt; inactive = no such curve, though single readings can be large; an effect the other way counts as inactive or inconclusive.

COC(=O)CC1C(=O)NCCN1C(=S)NC(=O)c1ccccc1[N+](=O)[O-] (stereo unspecified)	Giardia FBPA inh-1 7.1µM | Giardia growth inactive | Mammal cell tox inactive | Giardia FBPA inh-2 inactive | Rabbit aldolase inactive | GAPDH coupling inactive
CCOC(=O)Cc1csc(NC(=S)NC(=O)c2ccc(F)cc2)n1	Giardia FBPA inh-1 7.9µM, RE007 growth inh inconclusive | Giardia growth inactive | Mammal cell tox inactive | Giardia FBPA inh-2 inactive | Rabbit aldolase inactive | GAPDH coupling inactive
CCOc1ccccc1N1CCN(CC(=O)N(C)CC(=O)Nc2ccccc2CC)CC1	none (no result: LmPK inh, Giardia FBPA inh-1)
CN(Cc1cccs1)C(=O)C1CCN(S(=O)(=O)c2ccccc2)CC1	none (no result: LmPK inh, Giardia FBPA inh-1)
COc1ccc(NC(=O)CNC(c2ccccc2)c2ccccc2)cc1	Giardia FBPA inh-1 20µM | Giardia growth inactive | Mammal cell tox inactive | Giardia FBPA inh-2 inactive | Rabbit aldolase inactive | GAPDH coupling inactive
O=C(NC(=S)Nc1cccnc1Cl)c1ccc(F)cc1	Giardia FBPA inh-1 14µM | Giardia growth inconclusive | Mammal cell tox inactive | Giardia FBPA inh-2 inactive | Rabbit aldolase inactive | GAPDH coupling inactive
CCc1ccc(Cc2cnc(NC(=O)C3=NCCN3)s2)cc1	Giardia FBPA inh-1 14µM | Giardia growth inconclusive | Mammal cell tox inactive | Giardia FBPA inh-2 inactive | Rabbit aldolase inactive | GAPDH coupling inactive
O=C(NC(=S)Nc1ncccn1)c1ccc(F)cc1	Giardia FBPA inh-1 6.3µM | Giardia growth inconclusive | Mammal cell tox inactive | Giardia FBPA inh-2 inactive | Rabbit aldolase inactive | GAPDH coupling inactive
CCCCNC(=O)C1(C)CCC(=O)N1CCCn1ccnc1 (stereo unspecified)	none (no result: LmPK inh, Giardia FBPA inh-1)
Cc1cccc(NC(=O)CSc2n[nH]c(-c3ccncc3)n2)c1C	Giardia FBPA inh-1 22µM | Giardia growth inactive | Mammal cell tox inactive | Giardia FBPA inh-2 inactive | Rabbit aldolase inactive | GAPDH coupling inactive
Cc1ccc(C(C)C)cc1OCCn1cncn1	Giardia FBPA inh-1 22µM | Giardia growth inactive[10.4 µM] | Mammal cell tox inactive | Giardia FBPA inh-2 inactive | Rabbit aldolase inactive | GAPDH coupling inconclusive
COc1cc(C(=O)Nc2ccc3oc(-c4ccccc4)nc3c2)cc(OC)c1OC	none (no result: LmPK inh, Giardia FBPA inh-1, RE007 growth inh)
O=C(NC(=S)Nc1ccc(NC(=O)c2ccccc2)cc1)c1ccc(F)cc1	none (no result: Giardia FBPA inh-1)
COc1cc(CNn2cn[nH]c2=S)ccc1OCC(=O)NC(C)(C)C	Giardia FBPA inh-1 10µM, Tb PYK inh inconclusive | Giardia growth inconclusive | Mammal cell tox inactive | Giardia FBPA inh-2 inactive | Rabbit aldolase inactive | GAPDH coupling inactive
Oc1ccc(-c2cn3c(n2)SCC3)cc1	none
COC(=O)CC1C(=O)NCCN1C(=S)Nc1ccccc1 (stereo unspecified)	none
CCOC(=O)CC1C(=O)NCCN1C(=S)NC(=O)c1ccccc1OC (stereo unspecified)	none (no result: Giardia FBPA inh-1)
